HUVEC tox TNFa: HUVEC cytotoxicity counter-screen, TNF alpha stimulated. 93,000 compounds, 0.17% hits. cell count reduction, % at 2 µM. HUVEC TNFalpha-stimulated, Hoechst cell count, imaging. AID 848;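 active = cell count reduction exceeding the screen mean by over 5 SD, scaled to untreated wells per plate, cut at about 78% in these data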;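 also: cells counted after 24 h of TNF alpha exposure following the 1 h pretreatment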
E-sel TNF inh: blocks E-selectin expression induced by TNF alpha | HUVEC TNFa-induced E-selectin immunofluorescence, high content | inhibition, % at 2 µM | 120,000 compounds, 0.71% hits;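 active = inhibition above the batch mean plus 3 SD, and confirmed as a hit on visual image review, cut at about 43% in these data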;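 also: 0% = TNF-stimulated DMSO wells and 100% = unstimulated control wells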
F-actin modifier: modifiers of cytoskeleton assembly; inhibition, % at 2 µM; AID 836; 91,000 compounds, 0.18% hits; HUVEC TNFa F-actin phalloidin imaging, high content;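 active = inhibition above the batch mean plus 3 SD and confirmed as a hit by visual image inspection, cut at about 30% in these data, passing the limit was not always enough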
VCAM1 TNFa inh: reduces TNF alpha induced VCAM1 expression in HUVEC | HUVEC TNFa-induced VCAM-1 immunofluorescence, high-content imaging | 95,000 compounds, 0.48% hits | inhibition, % at 2 µM;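 active = inhibition above the batch mean plus 3 SD, with images confirmed as a hit by eye, cut at about 37% in these data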;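 also: 0% = TNF-stimulated DMSO wells and 100% = unstimulated control wells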
An asterisk follows results filed as active; ? = inconclusive; / = no result given. Most compounds without a hit are left out; they make up all but 1% or so of the library.

SMILES	HUVEC tox TNFa	E-sel TNF inh	F-actin modifier	VCAM1 TNFa inh
CCCCCCCCn1c2c(c(=N)c3ccccc31)CCC2	/	-27	/	/
CSC1=NCCN1C(=O)Cc1ccc(Cl)cc1	10	-6	-8	44*
CN(C)C(=S)NC1CCS(=O)(=O)C1 (stereo not given)	/	31	/	/
CCc1cccc(CC)c1N(COC)C(=O)Cn1ccccc1=N	-47	5	79*	17
N#Cc1nc(-c2ccco2)oc1N1CCN(c2ccccc2)CC1	-20	/	4	-18
Cc1c(Br)c([N+](=O)[O-])nn1CC(=O)Nc1sc2c(c1C(=O)OC(C)C)CCCC2	-4	64*	8	10
Cc1ccc2nc(-c3ccsc3)c(NC3CCCC3)n2c1	/	-29	/	/
NC(=O)c1c(NC(=O)Cc2cccs2)sc2c1CCC2	1	6	2	92*
O=C1CC(c2ccc(Cl)cc2)n2nc(N3C(=O)CCC3=O)nc2N1 (stereo not given)	-12	24	22	4
O=C(/C(=C/c1ccc(Cl)cc1)c1nc2ccccc2[nH]1)c1cccs1	-6	-14	12	52*
COc1ccc(N/C=C/C(=O)c2ccc(C)cc2)c([N+](=O)[O-])c1	-7	65*	19	-6
COCCCNC(=O)CN1C(=O)c2ccccc2C1=O	-20	66*	11	-22
CNC(=O)/C(C#N)=C/c1ccc(-c2ccccc2[N+](=O)[O-])o1	/	-7	/	/
COc1ccc(-c2cc3ncc(C(C)=O)c(C)n3n2)cc1	/	-2	/	/
CCCCNC(=O)C1CC(c2cccc([N+](=O)[O-])c2)=NO1 (stereo not given)	-14	-22	11	11
CCCc1cc(=O)[nH]c(SCC(=O)NC(=O)OCC)n1	5	25	-2	11
CCOc1ccccc1Nc1nnc(SCC(=O)Nc2cccc(S(=O)(=O)NC3=NCCCCC3)c2)s1	/	-8	/	/
O=C(N/N=C1/CCS(=O)(=O)c2ccc(F)cc21)c1ccccn1	/	81*	/	/
CCCOCCOC(=O)C1=C(C)NC(=O)NC1c1cc(Cl)c(O)c(OC)c1 (stereo not given)	-9	/	-3	9
O=C(OC[C@@H]1CCCN2CCCC[C@H]12)c1cc2ccccc2oc1=O	/	1	/	/
O=C(CCN1C(=O)C2C3C=CC(C3)C2C1=O)NCC1CCCO1 (stereo not given)	-50	/	69*	10
COC(=O)CSc1nc(N)c(C#N)c(C(C)C)c1C#N	-16	-1	-16	-13
O=Cc1cc2ccccc2nc1SCc1ccc(Cl)cc1	34	25	-41	66*
O=[N+]([O-])c1ccc(/C=N/n2c(COc3ccccc3)n[nH]c2=S)cc1	53	30	-3	43*
O=C(OCn1ncc(Br)c(Br)c1=O)c1ccccc1Cl	32	/	-4	34
SMILES	HUVEC tox TNFa	E-sel TNF inh	F-actin modifier	VCAM1 TNFa inh
CCn1c(=O)c2c(n3cnnc13)-c1ccccc1CC21CCCCC1	-28	-3	41*	-6
O=C(O)COc1ccc(=O)n(-c2ccccc2)n1	-18	-11	-3	-1
COc1ccc(-n2c(SCC(=O)NCc3ccco3)nc3c([nH]c4ccccc43)c2=O)cc1	-18	82*	-5	14
COc1ccc(NC(=O)C(Sc2nnc(-c3ccncc3)n2-c2ccccc2C)c2ccccc2)cc1Cl (stereo not given)	/	10	/	/
Cc1ccc(-c2cc(NC(=O)CCl)n(-c3ccccc3)n2)cc1	-13	86*	-3	1
O=C(NN=C1C2CC3CC1CC(Cl)(C3)C2)c1ccccn1	/	-2	/	/
CCN1CCN(C(c2ccc(F)cc2)c2nnnn2Cc2cccs2)CC1 (stereo not given)	/	10	/	/
CS(=O)(=O)N(CC(=O)NCc1ccco1)Cc1ccc(Cl)cc1	-8	5	8	19
CCN=C(NCC)SC1CC(=O)N(c2cccc(OCC)c2)C1=O (stereo not given)	-34	/	26	2
COC(=O)c1ccc(CN2CCN(CC=C(C)C)C(CCO)C2)cc1 (stereo not given)	/	-23	/	/
CC1(C)Cc2c(oc3ncn4ncnc4c23)CO1	97*	/	/	?
CCOc1cc(/C=N\Nc2nc(Nc3ccccc3)nc(N3CCOCC3)n2)ccc1OC(=O)c1ccco1	/	5	/	/
CCC1Sc2ccccc2N(CC(=O)NCc2ccc3c(c2)OCO3)C1=O (stereo not given)	/	95*	/	/
Cc1ccc(-c2nn(-c3ccccc3)cc2C=C2C(=O)CC(C)(C)CC2=O)cc1	-4	-30	1	8
COc1cccc(-n2c(SC3CCOC3=O)nc3ccccc3c2=O)c1 (stereo not given)	-16	96*	3	0
COc1ccc(-n2c(COc3ccc(C)cc3)nnc2SCC(N)=O)cc1	-15	/	3	7
COc1ccc(N(C)S(=O)(=O)c2cccc(C(=O)NC3=NCCS3)c2)cc1	/	-15	/	/
O=C(Nc1ccccc1)C1=C(c2ccccc2)S(=O)(=O)CCS1(=O)=O	/	100*	/	/
Cc1cc(NC(=O)CSc2nnnn2C)n(-c2ccccc2)n1	-52	14	35*	-6
CC(C)(C)NS(=O)(=O)c1ccc(CCC(=O)NCc2cccnc2)cc1	6	-7	7	1
O=[N+]([O-])c1ccc(O)c(/C=N/Nc2ccc(Cl)nn2)c1	15	100*	25	63*
CCOc1ccc(S(=O)(=O)Nc2cc(OC)ccc2OC)cc1	67	/	3	59*
Nc1nc2c3ccccc3nc(Cc3ccccc3)n2n1	-17	-20	7	93*
N#CC1=C2SCC(O)(c3ccccc3)N2C(=O)CC1c1cccs1 (stereo not given)	17	/	35*	17
O=C(Nc1ccccc1N1CCOCC1)c1ccc([N+](=O)[O-])cc1	-23	21	16	-6
SMILES	HUVEC tox TNFa	E-sel TNF inh	F-actin modifier	VCAM1 TNFa inh
COc1ccc(C(=O)NC(=S)NCc2ccc(-c3nc4ccccc4o3)cc2)cc1OC	2	8	-6	-9
O=C(NCc1ccco1)c1ccc2c(=O)n(-c3ccccc3)c(=S)[nH]c2c1	10	/	4	-11
COc1cc(NC(=O)CN2CCCCC2)c(C)cc1[N+](=O)[O-]	/	-23	/	/
Cc1cc(C)cc(NC(=O)c2ccc([N+](=O)[O-])o2)c1	/	76*	/	/
O/N=C1\CCCc2ccc(Cl)cc21	/	0	/	/
CCOC(=O)c1cccc(NC(=O)CSc2nnc(-c3ccoc3C)n2CCOC)c1	91*	100*	-73	50
Cc1cccc(C(=O)Oc2ccccc2C2C[C@]3(C)CC(=O)NC3N2C(=O)c2cccc(C)c2)c1 (stereo not given in full)	100*	-15	?	?
CCN(CC)C(=O)CN(c1ccc(Cl)cc1)S(=O)(=O)c1ccccc1	100*	-12	?	?
Cc1ccc(NC(=S)N(Cc2cccs2)Cc2cc3cccc(C)c3[nH]c2=O)cc1	/	-12	/	/
O=C(Cc1ccccc1)NCCC1=CCCCC1	/	-5	/	/
C=CCOc1c2ccc(C(=O)NCc3ccccc3OC)cc2nn1C	72	6	28	68*
O=c1c2c3c(sc2nc2n1CCC2)CCC3	-13	4	37*	15
COc1cc(CC(=O)Nc2ncc(C)s2)cc(OC)c1OC	-23	-7	18	51*
Cc1nc2ccc(NC(=O)C3CCN(S(=O)(=O)c4cccs4)CC3)cc2s1	7	72*	-8	-15
Cc1ccc(NC(=O)c2oc3c(c2C)C(=O)CC(C)(C)C3)cc1	-3	-28	-2	97*
Cc1cc([N+](=O)[O-])nn1CC(=O)Nc1sc2c(c1C(N)=O)CCCC2	/	80*	/	/

Screens from PubChem BioAssay.
